Measurements reported in PubChem BioAssay (NCATS).
Inconclusive results are not listed. Active and inactive are the calls of the source. Calls come from the whole dose curve; as a rule, active = well fitted curve in the direction sought with a large enough effect; inconclusive = small, poorly fitted or top-dose-only effect, or another doubt; inactive = no such curve, though single readings can be large; an effect the other way counts as inactive or inconclusive.

How the values were obtained:
[1] = biological target: M-phase phosphoprotein 8 (Homo sapiens) (UniProt Q99549); assay: qHTS Validation Assay for Inhibitors for MPP8 Chromodomain Interactions with Methylated Histone Tails (AID 488949); settings: AlphaScreen MPP8 binding to H3K9me3 peptide; series mostly up to 57.1 µM;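 note: AlphaScreen signal from MPP8 chromodomain bound to biotinylated H3K9me3 peptide; top concentration of the series differs between compounds; nearly all actives have a fitted effect of over 55% in size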
M-phase phosphoprotein 8 (Homo sapiens), sequence (Q99549 whole entry, looked up): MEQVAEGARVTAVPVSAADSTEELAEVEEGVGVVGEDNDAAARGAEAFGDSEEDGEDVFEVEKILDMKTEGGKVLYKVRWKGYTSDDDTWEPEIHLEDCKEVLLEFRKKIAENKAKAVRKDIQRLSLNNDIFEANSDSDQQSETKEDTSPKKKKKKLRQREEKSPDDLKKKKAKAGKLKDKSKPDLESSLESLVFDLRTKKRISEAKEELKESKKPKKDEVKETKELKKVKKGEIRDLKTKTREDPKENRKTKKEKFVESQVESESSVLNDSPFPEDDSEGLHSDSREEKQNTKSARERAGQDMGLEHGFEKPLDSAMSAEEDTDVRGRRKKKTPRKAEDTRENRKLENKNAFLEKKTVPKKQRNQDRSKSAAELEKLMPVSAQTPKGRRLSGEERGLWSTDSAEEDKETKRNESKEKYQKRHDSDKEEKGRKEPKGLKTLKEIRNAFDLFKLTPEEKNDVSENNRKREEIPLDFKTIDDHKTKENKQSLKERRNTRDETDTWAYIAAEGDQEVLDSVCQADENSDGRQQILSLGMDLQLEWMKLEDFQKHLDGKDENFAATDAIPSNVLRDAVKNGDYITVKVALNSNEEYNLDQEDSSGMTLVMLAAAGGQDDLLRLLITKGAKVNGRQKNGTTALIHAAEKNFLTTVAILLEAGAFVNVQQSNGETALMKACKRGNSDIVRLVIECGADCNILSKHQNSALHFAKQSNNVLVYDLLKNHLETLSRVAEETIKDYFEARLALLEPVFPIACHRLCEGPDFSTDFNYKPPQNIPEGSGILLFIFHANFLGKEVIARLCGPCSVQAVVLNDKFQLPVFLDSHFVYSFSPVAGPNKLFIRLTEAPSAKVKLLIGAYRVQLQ
Method in brief: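 AlphaScreen read-out: streptavidin donor and nickel chelate acceptor beads (final 10 ug/mL), 30 min in the dark at RT. Complex of 50 nM MPP8 and 50 nM b-H3(1-18)K9me3 peptide had been exposed to compounds for 30 min beforehand.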

[2] = biological target: Chromobox protein homolog 1 (Homo sapiens) (UniProt P83916); assay: qHTS Validation Assay for Inhibitors of HP1-beta Chromodomain Interactions with Methylated Histone Tails (AID 488953); settings: HP1-beta chromodomain / methylated histone peptide binding assay; series mostly up to 114 µM;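 note: loss of AlphaScreen luminescence from HP1-beta binding biotinylated H3K9me3 peptide; nearly all actives have a fitted effect of over 50% in size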
Chromobox protein homolog 1 (Homo sapiens), sequence (P83916 whole entry, looked up): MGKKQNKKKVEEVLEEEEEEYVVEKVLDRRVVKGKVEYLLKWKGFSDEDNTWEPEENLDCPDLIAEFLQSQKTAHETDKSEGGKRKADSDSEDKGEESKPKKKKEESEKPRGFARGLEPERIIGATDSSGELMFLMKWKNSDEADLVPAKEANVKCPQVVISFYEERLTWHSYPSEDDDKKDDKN
Method in brief: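 HP1-beta (50 nM) preformed 30 min with biotinylated H3(1-18)K9me3 peptide (50 nM) in PBS pH 7.4, 0.01% Tween-20. Compounds added for 30 min at room temperature. Complex disruption read by AlphaScreen with streptavidin donor/nickel chelate acceptor beads (10 ug/mL each).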

[3] = biological target: Methanococcus maripaludis chaperonin (MmCpn) (UniProt Q6LX38); assay: High-Throughput Screening for Modulators of Cytosolic Chaperonin Activity: MmCpn Primary Screen (AID 488978); settings: Purified MmCpn ATPase activity, ADP HTRF detection, 10 min; series mostly up to 76.9 µM;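 note: 50 nM MmCpn enzyme hydrolysing 30 µM ATP at 37 °C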
Methanococcus maripaludis chaperonin (MmCpn), sequence (Q6LX38 1-543): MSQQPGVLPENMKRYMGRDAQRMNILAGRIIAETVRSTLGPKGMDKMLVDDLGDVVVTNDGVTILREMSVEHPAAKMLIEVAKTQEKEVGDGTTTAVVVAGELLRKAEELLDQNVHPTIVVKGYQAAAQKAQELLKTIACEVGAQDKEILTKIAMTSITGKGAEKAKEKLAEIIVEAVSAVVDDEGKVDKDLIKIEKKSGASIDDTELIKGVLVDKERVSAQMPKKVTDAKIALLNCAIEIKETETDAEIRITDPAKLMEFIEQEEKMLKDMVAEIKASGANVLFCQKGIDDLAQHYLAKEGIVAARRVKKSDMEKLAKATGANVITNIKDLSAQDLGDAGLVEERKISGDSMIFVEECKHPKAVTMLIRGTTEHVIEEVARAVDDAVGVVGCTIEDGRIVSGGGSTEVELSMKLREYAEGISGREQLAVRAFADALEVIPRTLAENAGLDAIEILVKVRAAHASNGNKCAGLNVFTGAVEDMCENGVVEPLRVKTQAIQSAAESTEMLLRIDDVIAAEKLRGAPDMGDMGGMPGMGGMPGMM
Method in brief: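 ADP formation read by HTRF Transcreener, 665/590 nm emission after 320 nm excitation. Enzyme: archaeal chaperonin at 50 nM final; substrate ATP 30 uM final; 10 min, 37C, after 5 min compound preincubation at RT.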

[4] = biological target: D(1A) dopamine receptor (Homo sapiens) (UniProt P21728); assay: HTS Assay for Allosteric Agonists of the Human D1 Dopamine Receptor: Primary Screen for Agonists (AID 488981); settings: Inducible HEK293 T-REx D1 cells, calcium-flux fluorescence, 180 s kinetic; series mostly up to 41.8 µM
D(1A) dopamine receptor (Homo sapiens), sequence (P21728 whole entry, looked up): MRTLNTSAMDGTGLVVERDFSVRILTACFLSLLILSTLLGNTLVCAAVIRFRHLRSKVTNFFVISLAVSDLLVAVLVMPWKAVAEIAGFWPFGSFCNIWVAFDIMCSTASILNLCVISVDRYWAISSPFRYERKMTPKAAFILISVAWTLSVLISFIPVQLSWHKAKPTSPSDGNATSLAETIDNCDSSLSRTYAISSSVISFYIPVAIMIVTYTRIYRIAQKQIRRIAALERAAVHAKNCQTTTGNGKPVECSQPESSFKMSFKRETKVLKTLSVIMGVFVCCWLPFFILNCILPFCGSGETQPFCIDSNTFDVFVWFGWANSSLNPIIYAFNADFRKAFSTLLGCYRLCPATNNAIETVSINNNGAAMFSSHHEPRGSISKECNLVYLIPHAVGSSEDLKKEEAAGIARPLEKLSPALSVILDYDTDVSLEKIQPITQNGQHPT
Method in brief: (§1)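 Tetracycline-induced HEK293 Trex D1 cells with forced coupling to calcium, loaded with no-wash calcium dye; kinetic fluorescence read 180 s after compound addition for agonism, then a further 180 s after an EC20 dopamine challenge for potentiation.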

[5] = biological target: D(1A) dopamine receptor (Homo sapiens) (UniProt P21728); assay: HTS Assay for Allosteric Agonists of the Human D1 Dopamine Receptor: Primary Screen for Potentiators (AID 488982); settings: HEK293 T-REx D1 inducible cells, calcium flux, kinetic fluorescence; series mostly up to 8.37 µM
Method in brief: as §1

[6] = biological target: D(1A) dopamine receptor (Homo sapiens) (UniProt P21728); assay: HTS Assay for Allosteric Agonists of the Human D1 Dopamine Receptor: Primary Screen for Antagonists (AID 488983); settings: D1 receptor cell assay, antagonist mode, qHTS titration; series mostly up to 41.8 µM;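 note: calcium flux response to an EC80 dopamine challenge measured with no-wash dye; nearly all actives have a fitted effect of over 65% in size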
Method in brief: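 Tetracycline-induced HEK293 T-REx D1 line, force-coupled to calcium flux, read with no-wash calcium dye. Compound added after 10 s baseline, read 180 s for agonism, then EC80 dopamine added and read a further 180 s.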

[7] = biological target: Transient receptor potential cation channel subfamily V member 1 (Homo sapiens) (UniProt Q8NER1); assay: HTS Assay for Compounds that Act as Enhancers of the Vanilloid Receptor 1 (AID 488979); settings: TRPV1-expressing cells, enhancer of channel activity, stimulated with capsaicin at EC20; series mostly up to 41.7 µM
Transient receptor potential cation channel subfamily V member 1 (Homo sapiens), sequence (Q8NER1 whole entry, looked up): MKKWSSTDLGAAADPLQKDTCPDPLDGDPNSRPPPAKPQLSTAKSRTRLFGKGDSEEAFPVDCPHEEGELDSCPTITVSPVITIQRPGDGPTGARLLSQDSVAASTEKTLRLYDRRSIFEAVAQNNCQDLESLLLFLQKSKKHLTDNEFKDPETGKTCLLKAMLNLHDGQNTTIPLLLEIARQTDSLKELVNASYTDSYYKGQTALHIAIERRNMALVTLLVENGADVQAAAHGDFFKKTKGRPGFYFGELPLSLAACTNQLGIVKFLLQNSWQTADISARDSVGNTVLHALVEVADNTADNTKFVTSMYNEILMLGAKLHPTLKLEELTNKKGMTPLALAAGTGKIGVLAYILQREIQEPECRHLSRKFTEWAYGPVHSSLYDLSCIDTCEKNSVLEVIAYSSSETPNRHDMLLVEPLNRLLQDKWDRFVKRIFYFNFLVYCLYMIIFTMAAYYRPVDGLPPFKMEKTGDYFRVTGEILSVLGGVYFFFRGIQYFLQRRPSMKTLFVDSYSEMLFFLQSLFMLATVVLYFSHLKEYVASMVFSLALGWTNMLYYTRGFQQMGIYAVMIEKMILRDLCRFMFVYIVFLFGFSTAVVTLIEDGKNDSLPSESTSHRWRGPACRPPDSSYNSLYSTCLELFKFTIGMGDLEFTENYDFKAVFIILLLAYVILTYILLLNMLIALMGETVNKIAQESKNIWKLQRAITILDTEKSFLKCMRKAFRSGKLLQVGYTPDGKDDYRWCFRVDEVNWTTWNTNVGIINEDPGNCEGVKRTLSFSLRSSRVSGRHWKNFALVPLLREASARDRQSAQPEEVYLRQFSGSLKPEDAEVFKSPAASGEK
Method in brief: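 TRPV1 cells loaded with Fluo-8 calcium dye; compound added and Ca2+ signal (ex 480/em 520 nm) followed 3 min, then capsaicin at EC20 added and read 2 more min to detect enhancement.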

[8] = biological target: Thyrotropin receptor (Homo sapiens) (UniProt P16473); assay: qHTS Assay for Antagonists of the Thyroid Stimulating Hormone Receptor (AID 488980); settings: TSHR-expressing cells, cAMP antagonist read-out; series mostly up to 57.5 µM
Thyrotropin receptor (Homo sapiens), sequence (P16473 whole entry, looked up): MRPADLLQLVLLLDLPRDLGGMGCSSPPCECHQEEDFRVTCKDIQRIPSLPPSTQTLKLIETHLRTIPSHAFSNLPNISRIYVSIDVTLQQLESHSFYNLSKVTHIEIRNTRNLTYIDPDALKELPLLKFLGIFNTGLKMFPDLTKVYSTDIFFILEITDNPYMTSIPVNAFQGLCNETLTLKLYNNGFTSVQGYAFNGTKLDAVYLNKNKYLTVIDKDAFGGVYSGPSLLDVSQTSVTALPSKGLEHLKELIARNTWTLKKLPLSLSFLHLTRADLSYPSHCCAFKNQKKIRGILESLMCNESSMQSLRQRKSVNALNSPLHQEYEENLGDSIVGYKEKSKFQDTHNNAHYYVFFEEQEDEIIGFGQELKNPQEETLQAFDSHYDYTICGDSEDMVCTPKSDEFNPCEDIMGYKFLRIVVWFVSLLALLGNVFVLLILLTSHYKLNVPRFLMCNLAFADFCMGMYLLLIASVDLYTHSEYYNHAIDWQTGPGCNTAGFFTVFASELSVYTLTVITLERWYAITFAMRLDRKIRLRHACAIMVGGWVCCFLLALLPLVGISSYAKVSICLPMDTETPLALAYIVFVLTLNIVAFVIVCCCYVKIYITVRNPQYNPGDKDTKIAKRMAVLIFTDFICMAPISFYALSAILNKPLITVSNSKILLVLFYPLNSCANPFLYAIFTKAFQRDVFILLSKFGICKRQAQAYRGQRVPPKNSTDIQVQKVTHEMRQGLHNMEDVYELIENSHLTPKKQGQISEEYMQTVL
Method in brief: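 TSHR-HEK293 cells; 70 uM RO 20-1724 PDE inhibitor; compound + EC80 TSH (4 nM final); anti-cAMP cryptate antibody/cAMP-d2 in lysis buffer, 30 min RT; HTRF 665/620 nm read.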

[9] = biological target: ATP-dependent 6-phosphofructokinase (Trypanosoma brucei brucei) (UniProt O15648); assay: qHTS Assay to Find Inhibitors of T. brucei phosphofructokinase: hit validation (AID 492961);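 note: luminescence reports ADP formed as PFK phosphorylates fructose-6-phosphate with ATP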; settings: T. brucei PFK, ADP-Glo luminescence; series mostly up to 51.4 µM
ATP-dependent 6-phosphofructokinase (Trypanosoma brucei brucei), sequence (O15648 whole entry, looked up): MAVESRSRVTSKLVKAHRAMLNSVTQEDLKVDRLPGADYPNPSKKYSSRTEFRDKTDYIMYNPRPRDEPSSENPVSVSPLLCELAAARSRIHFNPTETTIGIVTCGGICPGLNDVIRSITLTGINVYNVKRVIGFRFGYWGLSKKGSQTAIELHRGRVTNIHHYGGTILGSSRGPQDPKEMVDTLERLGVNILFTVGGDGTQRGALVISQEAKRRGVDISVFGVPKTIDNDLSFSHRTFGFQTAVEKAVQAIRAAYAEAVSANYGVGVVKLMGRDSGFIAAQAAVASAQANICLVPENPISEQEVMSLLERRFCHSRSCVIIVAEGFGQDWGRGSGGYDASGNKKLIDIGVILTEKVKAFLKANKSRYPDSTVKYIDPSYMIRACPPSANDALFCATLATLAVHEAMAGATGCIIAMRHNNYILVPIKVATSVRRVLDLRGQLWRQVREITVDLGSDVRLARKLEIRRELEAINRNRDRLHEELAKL
Method in brief: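 Inhibition of parasite PFK is measured as reduced ADP formation, quantified via luciferase after ATP depletion. Assay used 0.1 mM ATP, 0.5 mM F6P, 1.25 nM enzyme, 45 min incubation.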

Measured: Potency

O=C(O)COCCN1CCN(C(c2ccccc2)c2ccc(Cl)cc2)CC1 (centres undefined)
not listed: [7] | [8] | [9]
inactive: all other assays above

CC(C)NCC(O)COc1ccc(COCCOC(C)C)cc1 (centres undefined)
not listed: [2]
inactive: all other assays above

O=C(Nc1nc2ccccc2n1CCN1CCOCC1)c1cccc([N+](=O)[O-])c1
inactive: [1] | [3] | [4] | [6]

Cc1cnc(NC(=O)C2=C(O)c3ccccc3S(=O)(=O)N2C)s1
not listed: [7] | [8] | [9]
inactive: all other assays above
